Most compounds without a hit are left out; they make up all but 0.86% or so of the library.
CDC25B-CDK2 inh: human CDC25B-CDK2/CyclinA binding inhibition; 94,000 compounds, 0.72% hits; HTRF CDC25B-CDK2/CyclinA binding, anti-His/anti-Flag; active compounds read high; P30305+P24941; AID 1259370; z-score (no concentration beside the values); in the data active = z-score above about 3.2
HIV TAR-Tat: HIV-1 TAR-Tat binding disruption; HIV-1 TAR RNA, Tat peptide displacement FRET; active compounds read high; z-score (no concentration beside the values); 100,000 compounds, 0.6% hits; AID 1259389; active = z-score of 3 or more in at least 2 runs
A number is an active result; n = inactive; x = no result shown.

SMILES	CDC25B-CDK2 inh	HIV TAR-Tat
Cc1ccc(NC(=O)Nc2cccnc2)cc1Cl	n	x
Cc1ncc(CO)c2c1Oc1nc(-c3ccc(F)cc3)[nH]c(=O)c1C2	n	n
CN1CCc2cc(NC(=O)Nc3cccnc3)ccc21	22.8	x
C=CCOC(=O)c1[nH]c2c(c1C)C(=O)CC(c1ccc(N(C)C)cc1)C2 (centres undefined)	n	n
O=C(O)c1cc(=O)c2cccc(O)c2[nH]1	x	5.31
O=c1cc(CSc2nnc(-c3ccc(Cl)cc3)o2)nc2sc(C3CC3)nn12	n	14.5
Cc1cc(C)cc(N2C(=O)c3cc4occc4n3CC2(C)C(=O)NC2CCC(C)CC2)c1 (centres undefined)	x	11.8
c1csc(-c2nc(-c3cccs3)c(-c3cccs3)[nH]2)c1	19	n
CC(C)=CCC/C(C)=C/CC/C(C)=C/CO	x	n
COCCNC(=S)Nc1ccc2nc3c4ccccc4c4ccccc4c3nc2c1	11	x
COc1ccc(NS(=O)(=O)c2ccc3c(c2)C(=O)NCCO3)cc1	x	n
O=S(=O)(c1ccc(-c2noc(-c3cc4cc(Cl)ccc4[nH]3)n2)cc1)N1CCOCC1	x	n
O=c1nc2c(-c3ccc(Cl)cc3)n[nH]n2c2cc(Cl)ccc12	n	n
CCN(Cc1ccccc1)C(=O)CSc1nncn2c1cc1occc12	x	6.69
CCN1CCN(S(=O)(=O)c2c(C)[nH]c(C)c2C(=O)N2CCCC2)CC1	x	n
CCOC(=O)c1cnc2ccc(Br)cc2c1Nc1ccc(N(C)C)cc1	n	7.66
Cc1cc(=O)n2[nH]c(C)c(-c3ccc(Cl)cc3)c2n1	n	x
Cn1c2ccccc2c2cnn(CC(=O)N3CCC(C(N)=O)CC3)c(=O)c21	n	n
CCOc1ccc(-c2nc3c(c(=O)[nH]2)Cc2c(ccc4ccccc24)O3)cc1	n	n
COc1cccc(-c2cn3cc(-c4ccc(-c5ccccc5)cc4)n(C)c3n2)c1	x	n
O=c1cc(CSc2nc3ccccc3[nH]2)nc2sc(-c3cccs3)nn12	n	n
O=c1c(O)cccc2cc(O)c(O)c(O)c12	x	30
Cc1c(C(=O)O)sc2ncnc(NC3CCCCC3)c12	x	5.98
CCCNC(=O)c1cc2oc3ccccc3c2n1C	n	n
c1ccc2c(c1)nc(N1CCN(C3CCCCC3)CC1)n1cnnc21	x	n
SMILES	CDC25B-CDK2 inh	HIV TAR-Tat
O=c1c(O)c(-c2ccc(O)cc2O)oc2cc(O)cc(O)c12	n	25
O=C(O)COc1ccc2c(c1)C(=O)c1cc(OCC(=O)O)ccc1-2	n	7.22
O=C(Nc1nn2c(-c3ccccc3)nnc2s1)c1ccco1	n	17
O=C(NCC1COc2ccccc2O1)Nc1ccc(Cl)cc1 (centres undefined)	n	x
CC(c1ccccc1)n1cc2c(c1-c1ccc(Br)cc1)c(=O)n(C)c(=O)n2C (centres undefined)	n	n
COc1cccc(CC2C(=O)Nc3ccccc32)c1 (centres undefined)	n	n
Cc1ccc(C2=Nn3c(nnc3-c3cccs3)SC2)cc1	x	n
Cn1cccc1Cc1nnc(SCC(N)=O)n1-c1ccccc1	n	n
COc1ccc(C2=NN(C(C)=O)C(c3cncc(Br)c3)O2)c(OC)c1 (centres undefined)	x	n
COc1ccc(Nc2c(-c3ccc4c(c3)CCCC4)c(=O)c2=O)c(OC)c1	x	n
Cc1ccc(S(=O)(=O)Nc2ccc(O)c3cccnc23)cc1	8.3	n
COC(=O)c1sccc1-c1ccc(/C=N/OCc2cc(F)cc3c2OCOC3)o1	n	x
Cc1nn(-c2ccc(F)cc2)cc1-c1noc(C(=O)NC2CCC(C)CC2)n1 (centres undefined)	x	n
O=c1cc(O)c2sc3nc(-c4ccncc4)ccc3c2[nH]1	n	15
Cc1cc(C)cc(C(=O)Nc2c(C)nc3ccc(Cl)cn3c2=O)c1	x	n
CCOc1ccccc1CN(CCc1ccc2c(c1)OCO2)Cc1cccnc1	n	x
Cc1ccc(S(=O)(=O)/N=C2\C=C(n3cnc4ccccc43)C(=O)c3ccccc32)cc1	17.3	x
CC(Oc1ccc(O)cc1)(P(=O)(O)O)P(=O)(O)O	x	26.3
CC1CCN(c2cc(NCCCC(=O)O)c3c4c(onc24)-c2ccccc2C3=O)CC1	n	n
CCCCN(C)CCNS(=O)(=O)c1cc(Br)cc2c1N(C(=O)CC)CC2	n	x
Cc1onc(-c2c(Cl)cccc2Cl)c1NC(=O)NNc1ccccn1	9.5	x
O=C(CCCn1ncn2c(cc3occc32)c1=O)NCc1ccc(Cl)cc1	n	n
CN1C2=C(C(=O)CC(C)(C)C2)C(c2cccs2)C2=C1CC(C)(C)CC2=O	16	x
CCOc1ccc(NC(=O)NC2(C(F)(F)F)Oc3ccccc3O2)cc1	n	x
COc1ccc(NC2CCCCC2NS(=O)(=O)c2ccccc2)cc1 (centres undefined)	n	n
SMILES	CDC25B-CDK2 inh	HIV TAR-Tat
Cc1cccc2c3c(ccc12)C1=C(C(=O)C3=O)[C@@H](C)CO1	x	16.8
CCCCCCNC(=O)OCCCCCCNC(=O)OC1CCN(Cc2ccccc2)CC1	n	x
O=C(NCCO)Nc1ccc2snnc2c1	11	n
Cc1nnc(NCCc2ccccc2)c2c1nnn2Cc1ccc(F)cc1	n	n
COc1ccc(N2COc3cc4c(cc3C2)OCO4)cc1	n	x
Cn1c2c(c(=O)[nH]c1=O)C(c1ccccc1)C1=C(N2)c2ccccc2C1=O (centres undefined)	n	n
CCOC(=O)COc1cccc([N+](=O)[O-])c1	n	x
CSc1cccc(NC(=O)c2cc(-c3ccccn3)n[nH]2)c1	x	n
CC(C)c1cc(C2CCCN2C(=O)c2cnn3c(C(F)(F)F)cc(-c4ccccc4)nc23)no1 (centres undefined)	x	n
O=C(O)c1nn2c(C(F)(F)F)cc(-c3ccccc3)nc2c1Cl	x	n
CCC(=O)N1CCN(c2cc(N3CCCC3)nc(C)n2)CC1	n	n
Cc1cccc2c1Oc1[nH]c(-c3cccnc3)nc(=S)c1C2	n	n
O=C(N[C@@H](Cc1ccccc1)C(=O)CCl)OCc1ccccc1	n	n
CC(Nc1ncnc2c1sc1nc3c(cc12)COC(C)(C)C3)c1ccccc1 (centres undefined)	x	n
CC(C)(C)C(=O)N1CCC(n2nc(-c3ccccc3)oc2=O)CC1	n	n
CC1(C)CC(=O)C2=C(C1)Nc1n[nH]c(-c3ccccc3)c1C2c1ccc(Br)cc1 (centres undefined)	n	n
CC(C)OC(=O)c1ccc2[nH]c3c(c2c1)CCCC3	18	n
COc1ccc2cc(C(=O)Nc3ccc(F)cc3)sc(=O)c2c1OC	n	n
CN(Cc1ccccc1)c1nnc(NC(=O)Nc2ccc3c(c2)OCCO3)s1	n	n
Cc1c(NC(=O)Nc2ccccc2Cl)sc2nc3n(c(=O)c12)CCC(C)CC3 (centres undefined)	n	n
O=c1cc(CSc2ccc(Cl)cc2)nc2sc(-c3ccco3)nn12	n	n
COc1cccc(C2CC(=O)N3CN(C4CCCCC4)CSC3=C2C#N)c1OC (centres undefined)	6.2	n
COc1cccc(/C=N/NC(=O)Cn2c(-c3nonc3N)nc3ccccc32)c1OCc1ccc(Cl)cc1Cl	n	x
Cc1c(C(=O)O)sc2ncnc(N3CCC(c4ccccc4)C3)c12 (centres undefined)	x	n
N#CC1=C2SCN(Cc3ccccc3)CN2C(=O)CC1c1cccc(Br)c1 (centres undefined)	n	n
N#CC1=C2SCN(Cc3ccco3)CN2C(=O)CC1c1ccc(OCc2ccc(Cl)cc2)cc1 (centres undefined)	n	n
